We go through 86 molecules from PubChem BioAssay AID1851 (National Center for Advancing Translational Sciences (NCATS), 2009).

Where “and” joins values, the source holds several entries; their conditions need not be identical. Identical values can stand only once. Among all 16,000 compounds or so, about 4,000 (25%) were called active. Inconclusive results (about 26%) are left out. Not all results are given here. A number with no mark means an inactive call. The call rests on the fitted dose curve; in most records, active means well fitted curve in the direction sought with a large enough effect; inconclusive means small, poorly fitted or top-dose-only effect, or effect the other way; inactive means no such curve, though single readings can be large or run the other way.
On the % scale 0 is the no-effect control and ±100 the full control effect.

This experiment deals with Cytochrome P450 2C9 (Homo sapiens) (UniProt P11712). Kind of experiment: Cytochrome panel assay with activity outcomes. The settings on record: recombinant CYP, pro-luciferin dealkylation, luminescence, p450-cyp2c9; series mostly up to 57.1 µM; activity, negative = inhibition: at the top concentration.
Cytochrome P450 2C9 (Homo sapiens), sequence (P11712 whole entry, looked up): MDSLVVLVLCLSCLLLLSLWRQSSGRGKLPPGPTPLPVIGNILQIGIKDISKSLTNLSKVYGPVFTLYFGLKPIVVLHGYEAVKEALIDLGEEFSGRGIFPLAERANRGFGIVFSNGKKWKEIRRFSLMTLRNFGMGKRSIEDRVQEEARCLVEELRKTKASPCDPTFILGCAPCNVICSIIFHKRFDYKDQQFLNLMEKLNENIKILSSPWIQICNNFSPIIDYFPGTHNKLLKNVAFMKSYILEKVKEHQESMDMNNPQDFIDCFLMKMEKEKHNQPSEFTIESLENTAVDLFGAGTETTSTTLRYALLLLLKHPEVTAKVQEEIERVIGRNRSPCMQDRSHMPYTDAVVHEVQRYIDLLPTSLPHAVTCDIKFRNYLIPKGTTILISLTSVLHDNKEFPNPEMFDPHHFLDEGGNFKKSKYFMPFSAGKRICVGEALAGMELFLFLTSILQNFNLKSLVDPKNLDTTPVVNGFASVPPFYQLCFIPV
Regarding `O=C1/C(=C/c2ccccc2)[C@@H](NC2CCCCC2)c2ccccc21`, the AC50 was 3.98 µM (active).

On to `O=C(N/N=C\c1ccc(Sc2ccccn2)o1)c1cccc(Br)c1`, for which the AC50 was 2.24 µM (active).

For `Nc1ncnc2c1ncn2[C@H]1O[C@@H](C(=O)O)[C@@H](O)[C@H]1O`, the activity, negative = inhibition was 20% [at 11.4 µM].

Take `CCn1c(SCc2nc3ccccc3[nH]2)nnc1-c1ccc(OC)cc1`: the AC50 was 12.6 µM (active).

`COc1ccc(Br)c2c1C[C@H](C(=O)O)CC2`: the activity, negative = inhibition is -27.4% [at 11.4 µM].

In the case of `CCOC(=O)C1CCCN(C(=O)C2CCN(S(=O)(=O)N3CCC4(CC3)OCCO4)CC2)C1` (stereo unspecified), the “activity, negative = inhibition” value was -23.8%.

For `CCCOc1ccc(C(=O)NNC(=S)NC(=O)c2cc(-c3ccccc3)nc3ccccc23)cc1`, the half-maximal activity concentration (AC50) is 2.51 µM (active).

With `CC(=O)OC[C@H]1O[C@@H](O/N=C(\C)CCN2CCc3nc(-c4ccccc4)c(-c4ccccc4)cc3C2)[C@H](OC(C)=O)[C@@H](OC(C)=O)[C@H]1OC(C)=O`, the activity, negative = inhibition was 4.27% [at 11.4 µM].

As for `COc1ccc(OC)c(NC(=O)[C@H]2CC=CC[C@H]2C(=O)O)c1`, the “activity, negative = inhibition” value was -19.2%.

For the molecule `c1ccc(C2=NN[C@@H]3c4ccccc4-c4ccccc4N3C2)cc1`, the activity, negative = inhibition was 6.37% [at 11.4 µM].

As for `c1cncc(-c2cc(-c3cc(-c4cccnc4)n[nH]3)[nH]n2)c1`, the “activity, negative = inhibition” value was 8.46% [at 11.4 µM].

With `CN(Cc1ccccc1)S(=O)(=O)c1ccc(OCC(=O)N2CCOCC2)cc1`, the concentration at half-maximal activity (AC50) is 14.1 µM (active).

With `Cc1ccc(C2Nc3ccccc3C(=O)N2Cc2ccco2)cc1` (stereo unspecified), the AC50 was 3.16 µM (active).

Regarding `COc1ccccc1CNc1cc(-c2ccccc2C)ncn1`, the activity, negative = inhibition is -15.1% [at 2.29 µM].

As to `O=C(Nc1ccc2oc(=O)c(C(=O)O)cc2c1)Oc1ccccc1`, the activity, negative = inhibition is -10.6% [at 11.4 µM].

For the molecule `c1cncc(-c2nccc(NCc3cccs3)n2)c1`, the AC50 was 0.398 µM (active).

For `CCCOc1ccc(C(=O)CCNc2ccc(C)c(Cl)c2)cc1`, the “activity, negative = inhibition” value is 1.11%.

Take `O=C(O)CSCCc1ccccc1`: the activity, negative = inhibition is 29.1% [at 11.4 µM].

Regarding `O=C(c1cccc(F)c1)N1CCC2(CCN(Cc3cc(C(F)(F)F)cc(C(F)(F)F)c3)CC2)CC1`, the AC50 entry is “inactive”.

`COC(=O)[C@@]1(Cc2ccccc2)[C@H]2c3cc(C(=O)N4CCCC4)n(Cc4ccc(C)o4)c3C[C@H]2CN1C(=O)c1ccccc1`: the AC50 was 1 µM (active).

Regarding `COC(Cn1c(C)c(C(C)=O)c(C(C)=O)c1C)OC`, the “activity, negative = inhibition” value is 26.1%.

As to `Cc1cc(NS(=O)(=O)c2ccc(NC(=O)CN3C(=O)c4ccccc4C3=O)cc2)nc(C)n1`, the “activity, negative = inhibition” value was 9.04%.

As to `COc1ccc(Cc2n[nH]c(=O)c3ccccc23)cc1OC`, the AC50 is 25.1 µM (active).

As to `CN(C)C(=O)c1ccc(-c2cncnc2NCc2cccs2)cc1`, the activity, negative = inhibition is -0.243% [at 2.29 µM].

For `CCNc1ncc2nc(-c3ccccc3)c(=O)n(C)c2n1`, the AC50 was 12.6 µM (active).

Turning to `CC(C)[C@H](NC(=O)OC(C)(C)C)[C@@H](O)CC(=O)OC(C)(C)C`, the activity, negative = inhibition was 20.6% [at 11.4 µM].

`COc1ccc(-c2nc(-c3cccc(C)c3)nc(N3CCN(C)CC3)c2C#N)cc1`: the AC50 was 7.94 µM (active).

Consider `O=c1c(-c2cc(F)cc(F)c2)nc2cnc(N3CCOCC3)nc2n1C1CC1`, for which the “activity, negative = inhibition” value was 9.41%.

Regarding `O=C(O)c1ccccc1C(=O)Nc1cc2c(cc1Br)-c1ccccc1C2=O`, the activity, negative = inhibition was -5.92% [at 11.4 µM].

Turning to `Cc1cc(C(C)(C)CC(C)(C)C)ccc1OCCOCC[N+](C)(C)Cc1ccccc1`, the activity, negative = inhibition is -13.2% [at 25.6 µM].

Consider `Cc1cc(N2CCN(C)CC2)n2nc(-c3ccc(Cl)cc3)nc2n1`, for which the activity, negative = inhibition was 6.91% [at 11.4 µM].

Consider `CC1(O)c2ccccc2C(=O)N1CCc1ccccc1F` (stereo unspecified), for which the AC50 was 15.8 µM (active).

As for `CN(C)c1ccc(NC(=O)CSc2nc(N)c(C(=O)Nc3ccc(N(C)C)cc3)s2)cc1`, the AC50 was 2.82 µM (active).

For the molecule `C[C@@H](CN(C)C)CN1c2ccccc2CCc2ccccc21`, the AC50 entry is “inactive”.

With `COc1ccccc1CCn1c(=O)c(-c2ccc(F)c(F)c2)nc2cncnc21`, the concentration at half-maximal activity (AC50) was 6.31 µM (active).

Regarding `CN(C)c1ccc(-c2cncnc2N(C)Cc2ccco2)cc1`, the activity, negative = inhibition was -17.3% [at 2.29 µM].

`O=S(=O)(c1ccccc1)N1CCC2(CC1)CN(Cc1ccccc1)C2`: the “activity, negative = inhibition” value was 1.78%.

As for `C#CCCCO/N=C1/[C@H]2O[C@@H]2[C@@H](O)[C@H]2[C@H]1CCn1c(=O)n(C)c(=O)n12`, the activity, negative = inhibition is 4.28% [at 11.4 µM].

For `CN(C)/C(CN1CCN(C=O)CC1)=C1\N=C(c2ccccc2)OC1=O`, the “activity, negative = inhibition” value is 0.0977%.

Regarding `Cn1cc(C(=O)OCC2CCN(CCNS(C)(=O)=O)CC2)c2ccccc21`, the “activity, negative = inhibition” value is 3.8%.

On to `O=C(NCCc1ccccc1)C(=O)NN=C1CCCC1`, for which the “activity, negative = inhibition” value is -22.4%.

For `COc1ccccc1-c1ccc2ncnc(NCCNC(C)=O)c2c1`, the “activity, negative = inhibition” value is -2.65% [at 2.29 µM].

For `C[C@@H]1/C=C\CC(=O)OC[C@H](C)C(=O)N2CCC[C@@H]2C(=O)OC1`, the activity, negative = inhibition was -11.7% [at 11.4 µM].

As to `CC(=O)Nc1c2c3c(cccc3n(C)c1=O)C(=O)c1ccccc1-2`, the AC50 is 15.8 µM (active).

For the molecule `COc1ccc(/C=N/n2c(-c3cccs3)n[nH]c2=S)cc1`, the AC50 is 2.24 µM (active).

Take `N=C(N)CCNC(=O)[C@@H]1CCC(N)=N1`: the activity, negative = inhibition is -0.797% [at 11.4 µM].

Consider `CCCCCCCCN1C(=O)N(C)C(N(O)C(=O)NC)C1(C)C` (stereo unspecified), for which the “activity, negative = inhibition” value is 5.52%.

With `CCn1c(SCC(=O)N/N=C/C=C\c2ccccc2[N+](=O)[O-])nnc1-c1ccccc1`, the “activity, negative = inhibition” value was 19.5%.

Consider `CCN1CCc2nc(NC(=O)CC(c3ccccc3)c3ccccc3)sc2C1`, for which the AC50 is 14.1 µM (active).

With `O=S(=O)(/N=C(\Sc1ccccc1)c1ccccc1)c1ccc(Cl)cc1`, the AC50 was 3.98 µM (active).

On to `COc1ccc(-n2c(=O)c(-c3ccc(F)c(F)c3)nc3cncnc32)cc1`, for which the “activity, negative = inhibition” value was 3.26%.

Consider `COc1ccccc1-c1nc(N(C)Cc2ccco2)c2ccccc2n1`, for which the activity, negative = inhibition was -7.62% [at 2.29 µM].

Regarding `COc1cccc(-c2nccc(NCc3ccc(OC)cc3OC)n2)c1`, the activity, negative = inhibition was -22.3% [at 2.29 µM].

For the molecule `O=C1C[C@@H](O)[C@@H](O)[C@H]2[C@@H]3C(=O)N(C[C@@H]4CCCO4)C(=O)[C@@H]3CC[C@H]12`, the activity, negative = inhibition was 21.7% [at 11.4 µM] and 13.9% [at 11.4 µM].

Consider `Cc1ccc(CCN2CC(C(=O)NC3CCCC3)CC2=O)cc1` (stereo unspecified), for which the “activity, negative = inhibition” value was -15.5%.

`CCCC[C@@H]1C[C@H]1C(NC(=O)c1ccco1)c1ccc(C(=O)OC)cc1` (stereo partly specified): the AC50 was 0.794 µM (active).

Turning to `CN(C)Cc1ccc(C(C)(C)C)cc1-c1cc(C(C)(C)C)ccc1CN(C)C`, the activity, negative = inhibition was 4.33% [at 11.4 µM].

Regarding `CCOC(=O)c1c(C)c(C)n2c1NC(=O)C2`, the activity, negative = inhibition is -2.03% [at 11.4 µM].

For `N#Cc1c(-c2ccccc2)ccnc1Oc1ccccc1`, the AC50 was 7.08 µM (active).

Regarding `Clc1ccc2c(c1)N(CCCN1CCCC13CCCCC3)c1ccccc1S2`, the activity, negative = inhibition is 10.5% [at 11.4 µM].

On to `COc1ccc2c(c1OC)C(=O)N(C(C)C(=O)O)C2=O` (stereo unspecified), for which the “activity, negative = inhibition” value is 9.64%.

As to `Cn1c([N+](=O)[O-])cnc1CN1CCN(CCO)CC1`, the activity, negative = inhibition is 8.6% [at 11.4 µM].

Turning to `COCCn1c(=O)c(-c2cccc(C#N)c2)nc2cnc(Oc3ccccc3)nc21`, the AC50 is 7.94 µM (active).

On to `O=C(c1ccco1)N1CCC[C@@]2(CCN(Cc3ccccc3)C2)C1`, for which the “activity, negative = inhibition” value was 2.14%.

For the molecule `Cn1c(OCc2ccc3c(c2)OCO3)nc2c1c(=O)n(Cc1ccc(Cl)c(Cl)c1)c(=O)n2C`, the AC50 was 2.51 µM (active).

As for `Cc1cc(C(F)F)n2nc(C(=O)Nc3sc4c(c3C#N)CCC(C)C4)nc2n1` (stereo unspecified), the “activity, negative = inhibition” value is -11.3%.

In the case of `COC(=O)Nc1ccc2[nH]cc(CCNC(C)=O)c2c1`, the “activity, negative = inhibition” value was -6.3%.

On to `O=C(CSCc1ccccc1)Nc1cccc(C(=O)Nc2ccccc2C(=O)O)c1`, for which the half-maximal activity concentration (AC50) is 0.447 µM (active).

For the molecule `Cn1cccc1C(=O)N1CCC2(CCCN(c3cccc(-c4ccccc4)c3)C2)CC1`, the AC50 is 3.98 µM (active).

Consider `c1ccc2c(NC3CC3)nc(-c3ccoc3)nc2c1`, for which the “activity, negative = inhibition” value was -17.7% [at 2.29 µM].

For the molecule `c1ccc2sc(SCSc3nc4ccccc4s3)nc2c1`, the activity, negative = inhibition is -1.3% [at 11.4 µM].

For `Cc1ccc(NC(=S)Nc2ccc(Br)cc2)cc1`, the “activity, negative = inhibition” value was -21.4%.

Consider `CCCC/C=C/C(NC(=O)c1ccccc1)c1ccccc1` (stereo unspecified), for which the AC50 was 10 µM (active).

`Cn1cccc1C(=O)N1CCC2(CCCN(c3ccccc3)C2)CC1`: the AC50 was 15.8 µM (active).

Take `O=C(CNC(=O)/C(=C\c1ccccc1)NC(=O)c1ccc(Br)cc1)OCc1ccccc1`: the AC50 is 3.55 µM (active).

In the case of `CC(C)CN1CCCC2(CCN(S(=O)(=O)c3ccccc3)CC2)C1`, the “activity, negative = inhibition” value was -5.62%.

On to `COC(=O)c1[nH]c(C)c(/C(O)=C2\C(=O)C(=O)N(CCN(C)C)C2c2cccs2)c1C` (stereo unspecified), for which the “activity, negative = inhibition” value was 20%.

For `CC1(C)S[C@@H]2[C@H](NC(=O)[C@@H](N)c3ccc(O)cc3)C(=O)N2[C@H]1C(=O)O`, the activity, negative = inhibition was 17% [at 25.6 µM].

In the case of `COC(=O)C/C=C\[C@@H](C)[C@@H](/C=N\O[C@@H](C)c1cn([C@H]2COC[C@H]2O)nn1)NS(=O)(=O)c1ccc(C)cc1`, the “activity, negative = inhibition” value was 16% [at 11.4 µM].

With `Cc1noc(C)c1C(=O)N1CCC[C@@]2(CCN(Cc3nccs3)C2)C1`, the “activity, negative = inhibition” value was -1.28%.

As for `COc1ccc(O[C@H]2C=C[C@@H](c3ccccc3)O[C@H]2CO/N=C2/c3cc(OC)ccc3O[C@@H](c3cccc(OC)c3)[C@H]2O)cc1`, the AC50 is 3.16 µM (active).

In the case of `CCCc1ccc(-c2cc(C(=O)NN3CCOCC3)c3ccccc3n2)cc1`, the AC50 was 2.51 µM (active).

Regarding `CO[C@]1(NC(=O)Cc2cccs2)C(=O)N2C(C(=O)O)=C(COC(N)=O)CS[C@H]21`, the activity, negative = inhibition was 1.75% [at 25.6 µM].

On to `Cc1cnc(CNc2ncncc2-c2ccccc2C)cn1`, for which the “activity, negative = inhibition” value was 3.37% [at 2.29 µM].

As to `CCCCC(C=O)NC(=O)C(CC(C)C)NC(=O)OCc1ccccc1` (stereo unspecified), the “activity, negative = inhibition” value was -10.4%.

`CNc1ncnc2ccc(-c3ccccc3CN(C)C)cc12`: the activity, negative = inhibition is -7.28% [at 2.29 µM].
